VHR inh color: VHR1 phosphatase inhibitors, primary screen, biochemical, colorimetric, HTS; recombinant VHR phosphatase, colorimetric substrate read-out; Dual specificity protein phosphatase 3 (Homo sapiens), P51452; AID 1992, 2009; 50,000 compounds, 0.7% hits; inhibition, % at 20 µM; in the data active = inhibition above about 60%
Target sequence (P51452 whole entry, looked up): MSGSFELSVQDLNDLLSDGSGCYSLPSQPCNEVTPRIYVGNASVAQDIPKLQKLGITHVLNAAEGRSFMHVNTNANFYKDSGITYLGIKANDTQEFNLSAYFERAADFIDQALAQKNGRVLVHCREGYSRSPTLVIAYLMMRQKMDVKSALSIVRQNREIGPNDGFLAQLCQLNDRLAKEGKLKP
* = called active by the depositor. This is one part of a sample in which hits are shown more often than they occur.

SMILES | VHR inh color
O=C(COc1cccc2ccccc12)NNC(=O)c1ccc(Cl)c(Cl)c1 | 10.2
CCOc1cc(/C=C2\SC(N3CCN(C4=NC(=O)/C(=C\c5ccc(O)c(OCC)c5)S4)CC3)=NC2=O)ccc1O | 88.2*
CC(C)C1=NN2C(=N)/C(=C/c3ccc(-c4ccc([N+](=O)[O-])cc4)o3)C(=O)N=C2S1 | -4.0
CC1(C)Cc2c(sc3[nH]c(=S)[nH]c(=S)c23)CO1 | 22.4
O=C(O)CC(Cc1ccccc1)C(=O)O (stereo not drawn) | -4.0
Cc1nc2cc(-c3cccc(F)c3)nn2c(C)c1Cl | -12.2
Cc1nc2cc(-c3cccc(Cl)c3)nn2c(C)c1Cl | -23.0
COc1ccc2c(c1)OCC/C2=N\OC(=O)c1ccc(C)cc1 | -10.0
Cc1ccc(N2NC(=O)/C(=C/c3cc([N+](=O)[O-])ccc3Cl)C2=O)cc1C | 64.5*
COC(=O)C(C(=O)OC)C(=O)c1ccc(C)cc1 | -14.9
Cc1cccc(N2C(=O)NC(=O)/C(=C/c3ccc(Br)o3)C2=O)c1 | 29.6
COCCOC(=O)C1=C(C)NC(=O)CC1c1c(F)cccc1Cl (stereo not drawn) | -11.3
CCC1=NN2C(=N)/C(=C/c3ccc(-c4cccc([N+](=O)[O-])c4)o3)C(=O)N=C2S1 | 0.3
O=C1OC(Nc2cccc(Br)c2)(c2ccccc2)c2ccccc21 (stereo not drawn) | 2.5
CCCC1=NN2C(=N)/C(=C/c3ccc(-c4ccccc4C(=O)OC)o3)C(=O)N=C2S1 | 115.9*
Cc1ccc(C(=O)N/C(=C/c2ccc(-c3ccc(Cl)cc3Cl)o2)C(=O)NCCCO)cc1 | -27.7
Cc1ccc(-c2ccc(OCC(=O)Nc3ccccc3F)cc2)cc1 | 98.2
CS(=O)(=O)N1CCN(c2ccc([N+](=O)[O-])c(NC3CC3)c2)CC1 | -14.0
CC1=C(C(=O)OCCCc2ccccc2)C(c2ccc(Cl)c(Cl)c2)CC(=O)N1 (stereo not drawn) | 99.6*
COC(=O)C1=C(C)NC(=O)CC1c1ccc(Cl)c(Cl)c1 (stereo not drawn) | -26.0
O=C(COc1ccc(Cl)cc1Cl)Oc1ccccc1[N+](=O)[O-] | 2.8
CCOc1cc(/C=N/n2cnnc2)ccc1OCCOc1ccc(C)cc1 | -34.1
CCOc1ccccc1NC(=O)c1c(NC(=O)Cc2ccccc2)sc2c1CCCCC2 | -22.9
CCCC1=NN2C(=N)/C(=C/c3ccc(OCc4ccc(F)cc4)c(OCC)c3)C(=O)N=C2S1 | 99.9*
Cc1cccc(OCCOCCN2CCN(C)CC2)c1 | -3.4
SMILES | VHR inh color
CCC1=NN2C(=N)/C(=C/c3ccc(-c4cc(Cl)ccc4Cl)o3)C(=O)N=C2S1 | -0.2
Cc1cc(/C=N/Nc2ccc([N+](=O)[O-])cn2)c(C)n1-c1ccc(F)cc1 | 87.4*
O=C1NC(=S)N(c2ccc(Br)cc2)C(=O)/C1=C/c1ccc(-c2ccccc2C(=O)O)o1 | 18.2
Cc1cccc(N2C(=O)NC(=O)/C(=C\c3cc(C)n(-c4cccnc4)c3C)C2=O)c1 | -9.6
CC1=C(C(=O)OC(C)C)C(c2ccccc2F)CC(=O)N1 (stereo not drawn) | 117.7*
CN1CCC(=NNC(=O)c2cc3ccccc3cc2O)CC1 | 94.2*
O=C1NC(=S)N(c2ccc(Cl)cc2)C(=O)/C1=C\c1ccc(-c2cccc(C(=O)O)c2)o1 | -7.4
Cc1ccccc1OCC(=O)Nc1ccc(Cl)cc1Cl | -7.2
O=C(Nc1ccc(-c2nc3ccccc3s2)cc1)c1cc(Br)ccc1Cl | -3.7
CCCOc1cccc(C(=O)Nc2cccc(C(=O)Nc3ccccc3C(=O)O)c2)c1 | -11.9
CCOc1ccccc1N1CCN(C(=O)c2ccco2)CC1 | 2.0
Cn1c(SCC(=O)N/N=C/c2c(Cl)cccc2Cl)nc2ccccc21 | 1.1
Cc1ccc(N2NC(=O)/C(=C\c3ccco3)C2=O)cc1C | -12.7
Cc1cc(/C=C2\C(=O)NC(=S)N(c3cccc(Br)c3)C2=O)c(C)n1C | -13.4
COc1cccc(CN2CCN(Cc3ccccn3)CC2)c1 | 9.5
Cc1cccc(NCCC(=O)c2cccs2)c1C | 0.7
Cc1ccccc1N/C=C\C(=O)c1ccc([N+](=O)[O-])cc1 | -0.2
O=C(CSC1CC(=O)N(c2cc(Cl)cc(Cl)c2)C1=O)Nc1ccc(Br)cc1 (stereo not drawn) | -27.7
COc1ccc(Oc2ccc(Oc3ccc(OC)cc3)cc2)cc1 | -9.1
COc1cc(/C=C2\C(=O)NN(c3ccc(Cl)c(Cl)c3)C2=O)c([N+](=O)[O-])cc1OC | 6.6
O=C(/C=C/c1ccccc1Cl)NC(c1ccccc1)c1ccccc1 | 29.6
O=C(N=Nc1c(O)n(CN2CCCC2)c2ccccc12)c1ccncc1 | 0.1
CC(=O)Nc1nonc1-c1nc2ccccc2n1Cc1ccccc1 | -1.7
Nc1ccc(Oc2ccc(N)c(N)c2)cc1N | 75.4*
COc1ccc(Cl)cc1/C=C1/C(=O)NN(c2cccc(Br)c2)C1=O | 5.5
SMILES | VHR inh color
CC(C)CNC(=O)c1cccc(NC(=O)c2ccc(F)cc2)c1 | -11.1
COC(=O)c1ccccc1-c1ccc(/C=C2/SC(=S)NC2=O)o1 | 59.0
CC(=O)Oc1ccccc1-c1nc(C)nn1C(C)=O | -24.0
CN1CCC(=NNC(=O)c2cccc([N+](=O)[O-])c2)CC1 | -14.0
O=C(/C=C/c1ccc(OCc2ccccc2)cc1)c1ccc(Cl)cc1 | -13.4
CCOC(=O)c1c(NC(=O)c2ccccc2[N+](=O)[O-])sc2c1CCC(C)C2 (stereo not drawn) | -13.5
CC(=O)c1cccc(NC(=O)c2cccc(OCc3ccccc3)c2)c1 | 111.5*
COc1cc(/C=N/NC(=O)CNC(=O)C(c2ccccc2)c2ccccc2)ccc1O | -23.2
CCCOC(=O)c1ccc(NC(=O)c2cccc(OCc3ccccc3)c2)cc1 | -10.2
O=c1c2ccccc2nc(-c2cccnc2)n1-c1ccc(Br)cn1 | 2.8
O=C1C(=O)N(c2cccnc2)C(c2ccccc2Cl)/C1=C(\O)c1ccc(Cl)cc1 (stereo not drawn) | -37.9
O=C(Nc1cccnc1)c1ccc(-c2ccccc2[N+](=O)[O-])o1 | 17.4
CSc1nn(CN2CCCCC2)c(=S)s1 | 90.9
O=c1nc(/C=C/c2ccc(N3CCCC3)cc2)cc(C(F)(F)F)[nH]1 | 108.0*
COc1ccccc1-n1cnc2cc(NC(C)=O)ccc21 | -6.3
O=C(Nc1cccc([N+](=O)[O-])c1)c1cccc(F)c1 | -17.2
COC(=O)c1ccc(C2CC(=O)NC(C)=C2C(=O)OCc2ccccc2)cc1 (stereo not drawn) | -10.8
COc1cccc2c1NC(c1ccccc1Cl)C1CC=CC21 (stereo not drawn) | -2.7
CC(C)(C)c1ccc(Cn2c(-c3nonc3N)nc3ccccc32)cc1 | 60.3*
CCOCCOC(=O)C1=C(C)NC(=O)NC1c1ccccc1OCc1ccccc1 (stereo not drawn) | -7.8
COc1ccc(-n2cnc3cc(NC(C)=O)ccc32)cc1 | 96.8*
O=c1nc(/C=C/c2ccc(N3CCOCC3)cc2)cc(C(F)(F)F)[nH]1 | 0.4
O=C(Nc1ccc2nn(-c3ccc(Cl)cc3)nc2c1)c1cccnc1 | -0.6
CCOc1ccc(C(=O)Nc2ccc(N3CCOCC3)c(Cl)c2)cc1Cl | -10.8
O=C1NC(=S)N(c2cccc(Br)c2)C(=O)/C1=C/c1ccc(O)c(Cl)c1 | -5.0
CC(=O)Nc1nonc1-c1nc2ccccc2n1Cc1ccc(C(C)(C)C)cc1 | -10.8
